Measured values from PubChem BioAssay AID1159580 (chemical genetic matrix, 2015).
About 2,000 (36%) of roughly 5,500 compounds were called active. Another 18% or so got no clear call; they are omitted. No stated cut-off is given here; in the data, active means normalized growth mostly below about 0.91 (no sharp cut-off); inconclusive means no clear call, values can overlap the other calls; inactive means mostly above about 0.92. The list shows a part of the results.

Assay: chemical genetic growth profiling, strain panel (AID 1159580);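 further: tested at 20 µM; growth read once vehicle control cultures reached saturation at 30 °C; 1 = growth at the plate median or of vehicle wells; lower values mean less growth of the strain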
Conditions: S. cerevisiae deletion strains, growth OD
[1] = locus YDL101C, strain DUN1, hits give low values
[2] = locus YHR030C, strain SLT2, hits give low values

Measured: normalized growth

CCCN(CCC)C(=S)NC(=O)c1cccc([N+](=O)[O-])c1
inactive: locus YAR019C, strain CDC15, hits give low values 0.973 | locus YBL105C, strain PKC1, hits give low values 0.956 | locus YBR135W, strain CKS1, hits give low values 0.977 | locus YBR136W, strain MEC1, hits give low values 0.966 | locus YBR160W, strain CDC28, hits give low values 0.965 | locus YDL017W, strain CDC7, hits give low values 0.969 | locus YDL028C, strain MPS1, hits give low values 0.976 | [1] 0.968 | locus YDL108W, strain KIN28, hits give low values 0.965 | locus YDL132W, strain cdc53, hits give low values 0.973 | locus YDL214C, strain PRR2, hits give low values 0.967 | locus YDR052C, strain DBF4, hits give low values 0.978 | locus YDR054C, strain cdc34, hits give low values 0.96 | locus YDR226W, strain ADK1, hits give low values 0.968 | locus YDR477W, strain SNF1, hits give low values 0.958 | locus YER123W, strain YCK3, hits give low values 0.907 | locus YER133W, strain GLC7, hits give low values 0.965 | locus YFL009W, strain cdc4, hits give low values 0.961 | locus YFL029C, strain CAK1, hits give low values 0.962 | locus YFR003C, strain YPI1, hits give low values 0.977 | locus YFR019W, strain FAB1, hits give low values 0.958 | locus YFR028C, strain CDC14, hits give low values 0.963 | locus YGR040W, strain KSS1, hits give low values 0.924 | locus YGR052W, strain FMP48, hits give low values 1.02 | locus YGR092W, strain DBF2, hits give low values 0.915 | [2] 0.94 | locus YHR079C, strain IRE1, hits give low values 0.978 | locus YHR082C, strain KSP1, hits give low values 1.02 | locus YHR205W, strain SCH9, hits give low values 0.976 | locus YIL147C, strain SLN1, hits give low values 0.97 | locus YJL095W, strain BCK1, hits give low values 0.982 | locus YJL128C, strain PBS2, hits give low values 0.952 | locus YJL157C, strain FAR1, hits give low values 0.928 | locus YJR016C, strain ILV3, hits give low values 0.968 | locus YJR066W, strain TOR1 (second series), hits give low values 0.898 | locus YJR066W, strain TOR1, hits give low values 0.992 | locus YKL048C, strain ELM1, hits give low values 0.954 | locus YKL067W, strain YNK1, hits give low values 0.96 | locus YKL101W, strain HSL1, hits give low values 0.958 | locus YKL193C, strain SDS22, hits give low values 0.968 | locus YKL203C, strain TOR2, hits give low values 0.995 | locus YLR113W, strain HOG1, hits give low values 0.932 | locus YLR133W, strain CKI1, hits give low values 0.946 | locus YLR403W, strain SFP1, hits give low values 0.907 | locus YML070W, strain DAK1, hits give low values 0.942 | locus YMR001C, strain CDC5, hits give low values 0.973 | locus YMR205C, strain PFK2 (second series), hits give low values 0.956 | locus YMR277W, strain FCP1, hits give low values 0.973 | locus YNL006W, strain LST8, hits give low values 0.977 | locus YNL020C, strain ARK1, hits give low values 0.946 | locus YNL161W, strain CBK1, hits give low values 0.959 | locus YNL183C, strain NPR1, hits give low values 0.977 | locus YNL207W, strain RIO2, hits give low values 0.971 | locus YNL222W, strain SSU72, hits give low values 0.965 | locus YNL307C, strain MCK1 (second series), hits give low values 0.94 | locus YOL078W, strain AVO1, hits give low values 0.965 | locus YOL136C, strain PFK27, hits give low values 0.929 | locus YOR061W, strain CKA2, hits give low values 0.943 | locus YOR119C, strain RIO1, hits give low values 0.996 | locus YOR231W, strain MKK1, hits give low values 0.939 | locus YOR329C, strain SCD5, hits give low values 0.963 | locus YPL031C, strain PHO85, hits give low values 0.955 | locus YPL153C, strain RAD53, hits give low values 0.925 | locus YPL204W, strain HRR25, hits give low values 0.915 | locus YPL209C, strain IPL1, hits give low values 0.961 | locus YPL256C, strain CLN2, hits give low values 0.941 | locus YPR025C, strain CCL1, hits give low values 0.973 | locus YPR106W, strain ISR1, hits give low values 0.961 | locus YPR111W, strain DBF20, hits give low values 0.964 | strain NNK1, hits give low values 0.974 | strain TSCII, hits give low values 0.962

COc1ccc(-n2c(=S)[nH]c(=O)c3cccnc32)cc1
inactive: locus YAL013W, strain DEP1, hits give low values 1 | locus YBR229C, strain ROT2, hits give low values 1.01 | [1] 1.04 | locus YDL134C, strain PPH21, hits give low values 0.996 | locus YDR150W, strain NUM1, hits give low values 0.985 | locus YEL061C, strain CIN8, hits give low values 1 | locus YGR078C, strain PAC10, hits give low values 1.04 | locus YGR229C, strain SMI1, hits give low values 0.993 | [2] 1.06 | locus YHR087W, strain rtc3, hits give low values 0.954 | locus YJL187C, strain SWE1, hits give low values 0.99 | locus YJR043C, strain POL32, hits give low values 1.04 | locus YJR075W, strain HOC1, hits give low values 0.993 | locus YLR039C, strain RIC1, hits give low values 0.999 | locus YLR058C, strain SHM2 (second series), hits give low values 0.991 | locus YLR085C, strain ARP6, hits give low values 1.03 | locus YLR262C, strain YPT6, hits give low values 0.988 | locus YML094W, strain GIM5, hits give low values 0.983 | locus YMR219W, strain ESC1, hits give low values 0.999 | locus YMR263W, strain SAP30, hits give low values 1.02 | locus YNL153C, strain GIM3, hits give low values 1.02 | locus YNL298W, strain CLA4 (second series), hits give low values 1 | locus YNL322C, strain KRE1, hits give low values 1.01 | locus YNR030W, strain Alg12, hits give low values 0.994 | locus YPL055C, strain LGE1, hits give low values 0.973 | locus YPL241C, strain CIN2, hits give low values 0.991 | locus YPR135W, strain CTF4, hits give low values 1.05
